In all, about 13,000 compounds went through this assay and about 3,200 (25%) showed an effect of 50% or more. The list shows a part of the results.
Tested on: P. falciparum stage V gametocytes
Parameters: BacTiter-Glo ATP luminescence viability of purified stage V gametocytes in 384-well plates, per cent inhibition versus DMSO
Conditions: 48 h, 5 µM; inhibitor

SMILES | % Inhibition [%]
Nc1c(Cl)cc(C(O)CNCCCCCOCCc2ccccc2)cc1C(F)(F)F (centres unmarked) [TCMDC-132081] | 12.69
COc1c(C2CCN(CCCCNC(=O)C=Cc3ccccc3C(F)(F)F)CC2)ccc2c1CCCC2 [TCMDC-135279] | 85.89
CC(C)N1CCN(C(=O)c2ccc(CNCCCN3CCN(c4cccc(Cl)c4Cl)CC3)o2)CC1 [TCMDC-136521] | -13.79
Oc1ccc2c(CNCCc3ccccc3)c(O)ccc2c1CNCCc1ccccc1 [TCMDC-137582] | -11.34
N#Cc1cccc(C(O)C2CN(CCC3CCCCC3)CCC2(O)c2ccccc2)c1 (stereo not drawn) [TCMDC-131999] | -28.27
COc1c(C2=CCN(CCCCNC(=O)c3ccc(-c4ccc(C#N)cc4)cc3)CC2)ccc2c1CCCC2 [TCMDC-138753] | -8.55
CCCC(CNCc1cccc(OC(F)(F)F)c1)CNc1cc(=O)c2ccccc2[nH]1 (centres unmarked) [TCMDC-139429] | 83.68
NC(N)=NC(=O)Nc1cc(Br)c(Cl)c(C(F)(F)F)c1 [TCMDC-137513] | -25.86
Cc1nc(-c2ccc(C#N)cc2)sc1C(=O)NCCCCN1CCC(c2ccc3c(c2OCCO)CCCC3)CC1 [TCMDC-138879] | 11.85
CCCNC(=O)C1Cc2c([nH]c3ccc(Br)cc23)C2(CCN(CCc3ccccc3)CC2)N1 (centres unmarked) [TCMDC-141184] | 7.991
COc1ccc(-c2cnc3[nH]cc(-c4ccc(C(=O)O)cc4)c3c2)cn1 [TCMDC-136213] | 14.9
CCc1ccccc1N1CCN(CCCC(=O)c2ccc(NC(=O)c3ccc(Cl)cc3)cc2)CC1 [TCMDC-138230] | -10.32
O=C(N[C@@H](Cc1ccccc1)[C@H](O)CNC1CCc2ccccc2C1)c1cc(C2CCCC2)cc(N2CCCC2=O)c1 (some centres unmarked) [TCMDC-134647] | -1.727
O=C(NC1CCN(CC2(c3ccccc3)CCCC2)CC1)c1[nH]ncc1Cl [TCMDC-124836] | 56.38
CS(=O)(=O)CCNc1nccc(N2CCc3ncnc(Nc4ccc(OCc5cccc(F)c5)c(Cl)c4)c3C2)n1 [TCMDC-135425] | 8.296
O=C(NCc1ccc(F)cc1)c1cc(Br)cc(N2CCN(c3ccncc3)CC2)c1 [TCMDC-135150] | 12
Cc1ccc(Cl)c2sc(N3CCN(C(=O)c4ccc([N+](=O)[O-])o4)CC3)nc12 [TCMDC-124311] | 95.54
NC(=O)c1ccc(NCC(=O)Nc2cccc(-c3cccc(-c4nc5ccc(C(F)(F)F)cc5[nH]4)c3)c2)cc1 [TCMDC-132164] | -17.45
CC(C)(CNCc1ccc(Cl)cc1)c1nc(-c2ccc(Cl)c(O)c2)c(-c2ccncc2)[nH]1 [TCMDC-140548] | -50.17
CCCCc1ccc(-c2ccc(-c3c(C)[nH]c(C)c(Br)c3=O)cn2)cc1 [TCMDC-135687] | 10.67
CCNc1cc(C)nc(Nc2ccc(NC(=O)c3ccccc3)cc2)n1 [TCMDC-124988] | -14.46
Cc1nn(-c2ccc(Cl)cc2)c2[nH]c(CN3CCN(c4cccc(Cl)c4)CC3)cc(=O)c12 [TCMDC-124869] | 23.11
O=C(CCc1cnc[nH]1)Nc1cccc(-c2ccc(-c3nc4ccccc4[nH]3)cc2)c1 [TCMDC-132155] | 31.89
CCCC(C)Nc1nc(C)cc(N[C@@H](Cc2ccccc2)C(=O)Nc2ccc(OC)cc2)n1 (some centres unmarked) [TCMDC-134881] | -19.42

SMILES | % Inhibition [%]
Nc1ncc(-c2ccsc2)c2ccc(-c3cc(NCc4ccccc4)ncn3)cc12 [TCMDC-135660] | 18.52
CC(=Nc1ccc(Cl)c(Cl)c1)N(C)C [TCMDC-137438] | -6.563
CC(C)CC(C)NC(=O)C1Cc2c([nH]c3ccc(F)cc23)C2(CCN(Cc3ccccc3)CC2)N1 (stereo not drawn) [TCMDC-141304] | -71.76
Cc1cc(C(=O)NC2CCN(Cc3ccccc3)CC2)ccc1-c1nc2ccc(C(F)(F)F)cc2[nH]1 [TCMDC-140120] | -4.747
COCCNCC(O)Cn1c2ccc(Cl)cc2c2cc(Cl)ccc21 (centres unmarked) [TCMDC-123535] | 54.28
CNC(=O)c1cnc(Nc2ccc(N3CCN(C)CC3)cc2)nc1Nc1cccc(OC)c1 [TCMDC-141383] | 85.81
Oc1ccc(CCNCc2ccc(OCc3ccccc3)c(OCc3ccccc3)c2)cc1 [TCMDC-131868] | 6.388
COc1coc(C(=O)NC2CCN(CC3(c4ccc(Cl)cc4)CCC3)CC2)c1OC [TCMDC-124835] | 70.44
CCN(CC)CCOc1ccc(C(O)(C#CC(O)(c2ccc(C)cc2)c2ccc(OCCN(CC)CC)cc2)c2ccc(C)cc2)cc1 (centres unmarked) [TCMDC-137198] | 113
Cc1cc2c(NC(=O)NC3CCN(Cc4ccc(Cl)c(Cl)c4)CC3)cccc2cn1 [TCMDC-141771] | 11.02
CN(CCCCNC(=O)/C=C/c1ccccc1)C1CC2(CCN(C(=O)OC(C)(C)C)CC2)c2ccccc21 (centres unmarked) [TCMDC-132882] | -12.8
Cc1ccc(Nc2nccc(N(C)c3ccc4c(c3)nc(NC(=O)Cc3ccc(Cl)c(Cl)c3)n4C)n2)cc1S(N)(=O)=O [TCMDC-141965] | -9.254
COc1ccc2nccc([C@H](O)CN3CCC(NCc4cc(C)c5c(c4)OCCO5)CC3)c2n1 [TCMDC-136075] | 22.49
CN(C)c1nc2cc(-n3cnc4cc(-c5ccc(Cl)cc5)sc4c3=O)ccc2n1CCCN1CCCCC1 [TCMDC-138925] | 34.32
COc1ccc2nccc([C@@H](O)CN3CCC(NC(=O)c4cc5c(Cl)cc(Cl)cc5[nH]4)CC3)c2c1 [TCMDC-141039] | -18.46
O=[N+]([O-])c1cccc(-c2nc(-c3ccc(Br)cc3)[nH]c2-c2ccc(Br)cc2)c1 [TCMDC-124605] | -41.82
COc1ccc(N2CCN(CCCCNC(=O)c3ccc(NC(=O)c4ccc(Cl)cc4)cc3)CC2)c(OC)c1 [TCMDC-138121] | -18.96
CCN(CCCN1CCCCC1)c1cc(C)nc(Nc2cccc(C(F)(F)F)c2C)n1 [TCMDC-132452] | 62.42
O=C(Nc1ccc([N+](=O)[O-])cc1Br)c1cc2ccccc2nc1Cl [TCMDC-124537] | 29.24
CC(C)Cc1c(O)nc(SCCN2CCOCC2)[nH]c1=O [TCMDC-125767] | 17.13
Cc1cc(NC(=O)NCCN2CCC(NC(=O)c3cccc(Br)c3)C2)c2ccccc2n1 (stereo not drawn) [TCMDC-136175] | 92.91
O=C(Nc1cccc(-c2cccc(-c3nc4ccccc4[nH]3)c2)c1)c1csnn1 [TCMDC-136898] | 1.573
CS(=O)(=O)c1ccc(OCCCN(Cc2ccccc2C(F)(F)F)c2ccc(C#N)c(C(F)(F)F)c2)cc1 [TCMDC-135467] | 19.91

Source: article PMC4552634, “A New Set of Chemical Starting Points with Plasmodium falciparum Transmission-Blocking Potential for Antimalarial Drug Discovery” (PLoS ONE, 2015)
